Assay outcomes from PubChem BioAssay.
A selection: hits, their analogues and other compounds. The true share with any hit is near 3.5%.
MITF primary = human MITF inhibition, primary screen | actives 0.91% (n = 650,000) | AlphaScreen MITF homodimerization, bead proximity signal | inhibition, % at 2.6 µM | O75030; in the data active means inhibition above about 50%
GPR151 activ = human GPR151 activation; Q8TDV0; actives 1% (n = 650,000); activation, % at 11.2 µM; PathHunter beta-arrestin GPR151 cells, luminescence; in the data active means activation above about 4.9%
TEAD-YAP block = TEAD-YAP interaction inhibition; AID 1259422; HEK-TIYL cells, TEAD-Gal4/YAP UAS-luciferase luminescence; inhibition, % at 9.12 µM; actives 1.4% (n = 640,000); in the data active means inhibition above about 32%
FBW7 act = activators of human E3 ligase FBW7 | Q969H0 | AlphaScreen FBW7–phospho-cyclin E peptide binding, activator screen | normalized activity (activation), % at 26.1 µM | actives 0.13% (n = 650,000); in the data active means normalized activity above about 1.9%;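 further: purified mutant Fbw7 with reduced substrate affinity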
Target sequence (Q969H0 whole entry, looked up): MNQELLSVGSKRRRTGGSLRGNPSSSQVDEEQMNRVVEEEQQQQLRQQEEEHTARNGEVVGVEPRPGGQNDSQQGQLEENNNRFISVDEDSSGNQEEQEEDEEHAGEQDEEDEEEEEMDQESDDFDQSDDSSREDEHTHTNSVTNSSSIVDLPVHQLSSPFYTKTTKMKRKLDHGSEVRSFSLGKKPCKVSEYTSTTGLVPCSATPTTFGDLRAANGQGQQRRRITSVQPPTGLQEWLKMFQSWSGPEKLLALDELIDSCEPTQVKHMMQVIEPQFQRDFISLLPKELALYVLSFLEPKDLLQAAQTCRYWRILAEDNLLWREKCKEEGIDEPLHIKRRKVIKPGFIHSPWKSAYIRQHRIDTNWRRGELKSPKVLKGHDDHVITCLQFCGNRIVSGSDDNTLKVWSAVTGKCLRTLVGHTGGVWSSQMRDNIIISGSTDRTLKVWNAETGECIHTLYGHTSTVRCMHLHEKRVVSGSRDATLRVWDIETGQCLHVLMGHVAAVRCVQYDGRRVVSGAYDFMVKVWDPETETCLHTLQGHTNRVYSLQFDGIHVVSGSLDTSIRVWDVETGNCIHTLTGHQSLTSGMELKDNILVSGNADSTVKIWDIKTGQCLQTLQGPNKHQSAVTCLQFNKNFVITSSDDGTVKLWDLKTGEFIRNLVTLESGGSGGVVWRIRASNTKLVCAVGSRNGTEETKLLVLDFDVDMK
Hits are given with their value; - = inactive; . = no result given; ! = not confirmed by another sample.

SMILES	MITF primary	GPR151 activ	TEAD-YAP block	FBW7 act
COc1ccc(C2=Nn3c(nnc3-c3cccc(F)c3)SC2)cc1	-	-	64	-
CCc1ccc(C2=CC(c3ccccc3F)n3c(nc4ccccc43)N2)cc1 (stereo not given)	-	-	68	-
COC(=O)c1ccc(C(=O)OC)c(NC(=O)C2Cc3ccccc3C(=O)O2)c1 (stereo not given)	-	-	-	-
O=C(Nc1ccc(Oc2ccccc2)cc1)c1oc(=O)c2ccccc2c1-c1ccccc1	-	-	-	-
CCN1C(=O)c2cccc3c(N4CCCC4)ccc(c23)C1=O	-	-	-	2.1
Cc1ccc2nc(-c3ccc(NC(=O)Cc4ccccc4)cc3)sc2c1	-	-	-	-
CCOc1ccc2[nH]c(=O)c(CN(CCOC)C(=O)c3cccc(C)c3)cc2c1	-	-	-	-
COc1ccc(-c2nc(NCc3nc4ccccc4[nH]3)c3ncn(-c4ccsc4)c3n2)cn1	-	-	78	-
Cc1cccc(NC(=O)C2(S(=O)(=O)c3ccc(Cl)cc3)CC2)c1	-	-	-	4.7
Oc1c(/C=N/n2cnnc2)sc2ccccc12	-	-	72	-
CC1=C/C(=C\c2c(O)[nH]c(=O)[nH]c2=O)C(C)=N1	-	-	-	-
CCCCC[C@H](O)/C=C/[C@H]1C(=O)C[C@H](O)[C@@H]1C/C=C\CCCC(=O)NC(CO)CO	-	-	.	.
CC(=O)N(C)C1=C(N2CCCC2)C(=O)c2ccccc2C1=O	-	-	94.0	-
Cc1nn(S(=O)(=O)c2ccccc2)c(C)c1S(=O)(=O)N1CCCC1	-	-	-	-
O=S(=O)(c1cccs1)N1CCN(c2cc(N3CCOCC3)ncn2)CC1	-	-	-	-
Cc1cc(C(=O)CCl)c(C)n1Cc1cccs1	-	-	-	-
COCCCn1c(=O)c2sccc2n2c(CCCC(=O)Nc3ccc(C)cc3)nnc12	-	-	-	-
COc1cc(Nc2nc(Cl)nc3c2ncn3-c2ccsc2)cc(OC)c1OC	-	-	35	-
COc1ccccc1-n1c(-c2cc(-c3ccccc3)nc3ccccc23)n[nH]c1=S	-	-	-	-
CCNc1cc(N2CCC3(CC2)OCCO3)c2noc3c2c1C(=O)c1ccccc1-3	-	-	39	-
O=C(Nc1ccc(O)cc1)c1ccc(N2C(=O)c3cccc([N+](=O)[O-])c3C2=O)cc1	-	-	35	-
C=CCNS(=O)(=O)c1ccc([N+](=O)[O-])cc1	-	-	-	-
Cc1ccc2cc(CN(CCO)Cc3nnnn3C3CCCC3)c(=O)[nH]c2c1	-	-	-	-
O=C(NCCN1CCN(Cc2ccc([N+](=O)[O-])cc2)CC1)C(=O)Nc1ccc(Cl)cc1	-	-	-	-
CCC(C)NS(=O)(=O)c1ccc(Cc2ccc(S(=O)(=O)NC(C)CC)cc2)cc1 (stereo not given)	-	-	34	-
SMILES	MITF primary	GPR151 activ	TEAD-YAP block	FBW7 act
CCc1nn(C(CC)C(=O)NC2CCCC2)c(=O)c2cc3occc3n12 (stereo not given)	-	-	-	-
CCCCCC(=O)N1c2ccccc2NC2=C(C(=O)CC(c3ccc(N(CC)CC)cc3)C2)C1c1ccco1 (stereo not given)	-	-	46.6	-
CNS(=O)(=O)c1ccccc1Nc1cc(Nc2cc(-c3cncnc3)nc(C)n2)ncc1C(F)(F)F	-	-	68	-
Oc1ccc([C@H]2Oc3cc(O)cc(O)c3C[C@H]2O)cc1	-	-	-	-
COc1cccc(C(=O)Nc2cccc(C)n2)c1	-	-	-	-
C=CCNc1nc2c(c(=O)n(C)c(=O)n2C)n1CCC(C)C	-	-	33	-
Cc1cc(-c2ccc(S(=O)(=O)N3c4ccccc4CC3C)cc2)on1 (stereo not given)	-	-	61.3	-
CCCCCOc1ccc(C2CC(=O)NC2=O)cc1 (stereo not given)	-	-	-	-
C/C(=N\NC(=O)C1COc2ccccc2O1)c1ccco1 (stereo not given)	-	-	39.1	-
Cc1cc(C(=O)N2CCC(C3(CCC(C)C)NC(=O)NC3=O)CC2)c(C)o1 (stereo not given)	-	-	-	-
C=CCN1CC(c2nc3ccccc3n2CCCC)CC1=O (stereo not given)	-	-	-	-
NC(=O)c1ccccc1N=Cc1cccc(Cl)c1Cl	-	-	54	-
CC(C)n1cnc2c(NCc3cccnc3)nc(Nc3nccc4ccccc34)nc21	-	-	32	-
COc1ccccc1NC(=O)Cc1nn(C)c(=O)c2ccccc12	-	-	36	-
O=C(NCc1ccccc1)c1ccc(OCc2ccccc2)cc1	-	-	-	-
Cn1cc(-c2ccc3cnc(Nc4ccc(-n5cnc(N6CCCC(O)C6)n5)cc4)nc3c2)cn1 (stereo not given)	-	-	90	-
Cc1ccccc1C(=O)Nc1ccc(-c2nc3ccc(NC(=O)c4ccccc4C)cc3[nH]2)cc1	-	-	76.1	-
Cc1ccc(Nc2nc(-c3c(C)nc4ccccn34)cs2)cc1	-	-	53	-
CCOC(=O)c1c(C)n(-c2ccc(C)cc2C)c2ccc(O)cc12	-	-	-	-
Cc1nc(SCc2ccccc2)n[nH]1	-	-	-	-
CC(=O)N(C)c1ccc(NC(=O)C(C)(C)C)cc1	-	-	-	-
CC(=O)N1CCC(C(=O)N2CCc3c([nH]c4ccccc34)C2CC(C)C)CC1 (stereo not given)	-	-	-	-
NC(=NCc1ccccc1)c1cccc([N+](=O)[O-])c1	-	-	-	-
O=C1NC(=S)N/C1=C/c1ccc(-c2ccc3c(c2)C(=O)OC3)o1	-	-	-	2.5
CCCCN(c1ccccc1)c1ncnc2c1cnn2C	-	-	-	-
SMILES	MITF primary	GPR151 activ	TEAD-YAP block	FBW7 act
O=C(Cc1ccc2c(c1)OCO2)Nc1cc(Nc2ccccc2-c2ncn[nH]2)c(C(F)(F)F)cn1	-	-	60	-
O=C(NCCOc1cccnc1)c1ccc(OC2CCN(CCc3ccccc3)CC2)cc1	-	-	42.1	-
COc1ccc(/C=C2/SC(=Nc3ccccc3)NC2=O)cc1OC	-	-	-	-
CCOc1cc(C=C2C(=O)NC(=S)NC2=O)ccc1OCC(=O)O	70	-	-	-
Cc1cc(NC(=S)N(Cc2ccccc2)Cc2cccs2)ccc1Cl	-	-	44.3	-
CC(C)CN1CCN(Cc2ccc3cccc(F)c3n2)CC1CCO (stereo not given)	-	-	-	-
COc1ccc(C(=O)N2CCC(C)CC2)cc1	-	-	-	-
c1ccc2[nH]c(CNc3nc(-c4ccc(N5CCOCC5)nc4)nc4c3ncn4-c3ccsc3)nc2c1	-	-	82	23
Cc1cccc(NC(c2ccc3c(c2)OCO3)c2ccc3cccnc3c2O)n1 (stereo not given)	-	-	80.4	-
CN1/C(=C\C(C[N+](=O)[O-])c2ccc3c(c2)OCO3)C(C)(C)c2ccccc21 (stereo not given)	-	-	49	-
O=C(Cc1ccc(F)cc1)N/N=C/c1c(O)n(-c2ccccc2Cl)c(=O)c2ccccc12	-	-	60	-
COc1cc(C(=O)NN=C2CCCC2)cc(OC)c1OC	-	-	62	-
